Among all 120,000 compounds or so, fewer than 10 were called active. Not shown: some 4% with an inconclusive outcome. The call rests on the fitted dose curve; in most records, active means well fitted curve in the direction sought with a large enough effect in the signal ratio (not every such curve was filed as active); inconclusive means small, poorly fitted or top-dose-only effect, or a change in a side signal; inactive means no such curve, though single readings can be large or run the other way; the % refers to the signal ratio. These entries were drawn from the full list.
molecular target: Inositol monophosphatase 1 (Rattus norvegicus) (UniProt P97697); experiment: qHTS Assay for Identifying the Cell-Membrane Permeable IMPase Inhibitors; details: CHO-M1 cells, HTRF TR-FRET ratio; series mostly up to 46.1 µM;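 further: higher means more IMPase inhibition seen as more IP1 and lower FRET ratio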
Sequence (P97697 whole entry, looked up): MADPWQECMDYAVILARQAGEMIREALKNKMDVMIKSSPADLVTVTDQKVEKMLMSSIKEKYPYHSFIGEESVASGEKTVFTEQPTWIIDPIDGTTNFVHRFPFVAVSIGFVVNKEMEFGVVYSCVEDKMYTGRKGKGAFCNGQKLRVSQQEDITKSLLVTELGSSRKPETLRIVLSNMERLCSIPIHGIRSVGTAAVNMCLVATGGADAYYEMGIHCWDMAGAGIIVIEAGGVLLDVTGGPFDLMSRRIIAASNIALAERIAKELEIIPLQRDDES
Text: NCGC IMPase Assay Overview
Lithium has been widely used for the treatment of bipolar disorder. But lithium has a narrow therapeutic index and it can cause side effects such as thirst, weight gain, tremor, polyuria and memory problems. Although the mechanism for lithium action in treatment of bipolar disorder is still not fully understood, inhibition of inositol monophosphatase (IMPase) and the subsequent depletion of the inositol pool in living cells have been implicated as the primary therapeutic benefit of lithium therapy. Therefore, a selective IMPase inhibitor with reduced side effects might be a good drug candidate to replace lithium for the treatment of bipolar disorder. Several IMPase inhibitors have been discovered previously. However, they are not suitable for therapeutic use because of their poor cell membrane penetrability or oral bioavailability; the development of new cell-permeable IMPase inhibitors is needed.
IMPase catalyzes the hydrolysis of inositol-1-phosphate (IP1) to release free inositol. Binding of an agonist to a Gq coupled GPCR results in the activation of PLC, which hydrolyzes the PIP2 to form inositol-1,4,5-trisphosphate (IP3) and diacyl glycerol (DAG). While DAG activates protein kinase C (PKC), IP3 triggers the elevation of intracellular free Ca2+. The IP3 is very rapidly inactivated by hydrolysis to IP2, IP1 and then inositol by a series of enzymes including IMPase. Free inositols are used for synthesis of PI and thus start another inositol cycle.
To identify new cell-permeable IMPase inhibitors, we developed a cell-based IMPase assay in which the cytosolic IP1 is measured by a time-resolved fluorescence resonance energy transfer (TR-FRET) assay. In this assay, an IP1 specific antibody is used to detect the labeled IP1 tracer. When the cell lysate contains the elevated IP1 due to the inhibition of IMPase, the TR-FRET between the labeled antibody and IP1 tracer is disrupted resulting in a reduction in the total signal. Since the TR-FRET is used, this cell-based assay is a homogenous assay without cell wash and medium change that is suitable for assay miniaturization and HTS.
NCGC IMPase Assay Protocol Summary
A Chinese hamster ovary (CHO) cell line stably expressing the M1 receptor (CHO-M1) was obtained from ATCC and maintained in F-12 Kaighn's media (Invitrogen, Carlsbad, CA, 21127) supplemented with 10 % FBS, 100 units/ml penicillin, 100 ug/ml streptomycin and 250 ug/ml geneticin at 37C, 5% CO2 in a humidified atmosphere. Before the assay, aliquots of cells were frozen and stored at -135C. The assay was performed in 1536-well format. Data are reported for both the ratio of the two emission wavelengths, and also for the component 'donor' channel, Em2=620. […] AC50 values were determined from concentration-response data modeled with the standard Hill equation.
IMPase 1536-well assay protocol:
(1) Plate 4 ul/well (2000 cells) of cell suspension from frozen CHO-M1 Cells in white, tissue culture treated 1536-well plates that are cultured at 37C, 5 % CO2 for 16 to 30 hours.
(2) Add 23 nl/well of compound in DMSO solution. The final titration for each compound was between 0.6 nM and 46 uM.
(3) Add 1 ul of carbachol (50 uM in stimulation buffer containing10mM HEPES, 1mM CaCl2, 0.5 mM MgCl2, 4.2 mM KCl, 146 mM NaCl, 5.5 mM glucose, 50mM LiCl, pH 7.4.
(4) Incubation at 37C, 5 % CO2 for 30 min.
(5) Add 1 ul/well of d2-conjugated IP1 (d2-IP1) and 1 ul/well of Eu+ cryptate conjugated anti-IP1 antibody (Eu+-Ab) prepared in the cell lysis buffer, both from the IP-One kit (Cisbio, MA).
(6) Incubate at room temperature for 10 minutes.
(7) Detect the assay plate (Ex = 320, Em1 =665 and Em2 620) in a ViewLux plate reader.
inositol monophosphatase, IMPase, IMPase inhibitor, lithium, bipolar disorder, IP-One, HTRF, qHTS, NIH roadmap, NCGC
Note: In the gene ID and protein GI references for this assay, rat IMPase is referenced instead of hampster as hamster accession numbers were not available.

outcome, inactive:
COC(=O)c1cc(NC(=O)CCS(=O)(=O)c2cc(Br)cc3c2N(C(=O)C2CC2)CC3)cc(C(=O)OC)c1
COc1ccccc1CN(C)C(=O)C1(c2ccc(Cl)cc2)CC1
COc1ccc(OC)c(NC(=O)C2CCN(S(=O)(=O)c3ccc(C)cc3)CC2)c1
COc1cc(/C=N/NC(=O)CCc2n[nH]c(=O)[nH]c2=O)ccc1O
CCCCSc1ncnc2c1sc1nc(N3CCOCC3)c3c(c12)CCCC3
Cc1c(Cl)c([N+](=O)[O-])nn1CCCC(=O)NC(C)c1ccccc1 (stereo unspecified)
Cc1cc(C)cc(OCC(=O)Nc2c(C(=O)c3ccccc3)oc3ccccc23)c1
CCN(Cc1ccccc1)Cc1c(O)ccc2c(=O)c(-c3ccc(Cl)cc3Cl)coc12
Cn1c(=O)c2c(ncn2CC(=O)Nc2cccc(C(F)(F)F)c2)n(C)c1=O
CSCCC(NC(=O)c1cc([N+](=O)[O-])cc([N+](=O)[O-])c1)c1nc2ccccc2[nH]1 (stereo unspecified)
CCOc1cc(NC(=S)NCCCOC)c(OCC)cc1NC(=O)c1ccco1
O=C(CN1CCc2ccccc21)NC(c1ccccc1)c1ccccc1
CCOC(=O)CC(NC(=O)C1c2ccccc2Oc2ccccc21)c1ccc(C)cc1 (stereo unspecified)
O=C(COC(=O)CSc1nnc(-c2ccc(Cl)cc2)o1)Nc1cc(Cl)cc(Cl)c1
Cc1ccc(-c2nnc(Nc3ccc(OCC(N)=O)cc3)c3ccccc23)cc1S(=O)(=O)NCC1CCCO1 (stereo unspecified)
CCOC(=O)c1ccc(-c2ccc(/C=C(\C#N)C(=O)Nc3ccc(OCC)cc3)o2)cc1
Cc1ccc(-n2c(SCC(=O)N3c4ccccc4Sc4ccccc43)nnc2-c2ccncc2)cc1
CCn1c2ccccc2c2cc(CN3CCN(Cc4cccc(Cl)c4)CC3)ccc21
O=C(Cc1ccc(Cl)cc1)Nc1ccc2nn(-c3ccc(Cl)cc3)nc2c1
CCNC(=S)N1CCC(c2nc3cc(C)c(C)cc3[nH]2)CC1
Cc1cc(Cl)ccc1OCC(=O)N(Cc1ccc(N(C)C)cc1)C1CCS(=O)(=O)C1 (stereo unspecified)
CCNS(=O)(=O)c1ccc(NC(=O)CSc2nc(-c3ccco3)cc(C(F)(F)F)n2)cc1
N#C/C(=C\c1cccc(F)c1)c1nc(-c2cc3c(ccc4ccccc43)oc2=O)cs1
Cc1ccc(N2CC(c3nnc(Cc4ccccc4Cl)o3)CC2=O)cc1 (stereo unspecified)
Cc1ccc(C(=O)Nc2nc(-c3ccccc3)ns2)cc1
Cc1ccc(-n2c3nc(=O)[nH]c(=O)c-3cc3c(Cl)cccc32)cc1
COC(=O)c1c(C)oc2ccc(N(C(=O)Oc3ccccc3)S(=O)(=O)c3ccccc3)cc12
CCC(C(=O)OCC(=O)Nc1c(Cl)cc(Cl)cc1Cl)c1ccccc1 (stereo unspecified)
CCn1c(=O)c(=O)n(CC)c2cc(N3CCCCC3)c(NC(=O)c3ccc(Cl)cc3)cc21
COc1ccc(NC(=O)Cn2c(=O)n(Cc3ccc(C(=O)NCc4ccccc4Cl)cc3)c(=O)c3ccccc32)cc1
CC1=Nc2cc(C(=O)N3CCC(C)CC3)ccc2Sc2ccc(Cl)cc21
COCCNC(=O)c1ccc2c(c1)N=C(C)c1cc(C)ccc1S2
Cc1cccc(C)c1OCC(=O)NC(Cc1c[nH]c2ccccc12)C(=O)O (stereo unspecified)
COc1ccc(-c2csc3ncnc(Oc4ccc5c(C)cc(=O)oc5c4)c23)cc1
CC(C)(C)C(=O)NC(NC(=S)Nc1ccc(S(N)(=O)=O)cc1)C(Cl)(Cl)Cl (stereo unspecified)
CCOC(=O)c1cnc2ccc(F)cc2c1Nc1ccc2c(c1)OCCO2
COc1ccc(CNC(=O)CCCn2nc(C)c([N+](=O)[O-])c2C)cc1
Cc1cc[n+](-c2[nH]c(=O)sc2/C=N/NC(=O)c2ccccc2[O-])cc1C
COc1ccc(-c2noc(CCC(=O)N(C)c3ccccc3C)n2)cc1
CCOC(=O)c1c(C)n(S(=O)(=O)c2ccc(C)cc2C)c2ccc(NS(=O)(=O)c3ccc(C)cc3C)cc12
CCC1CCCCN1C(=S)Nc1ccc(SC(F)F)cc1 (stereo unspecified)

From PubChem BioAssay AID901 (National Center for Advancing Translational Sciences (NCATS), 2007)
